Experimental data: PubChem BioAssay (NCI)
This is part of a sample that, as a whole, favours compounds with a hit. Of some 83,000 tested, about 20% had one in any assay.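 Single-dose data. Exposure time 48 hours. Values below 10 considered active.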 Unmarked numbers belong to inactive results. Calls of active or inactive are those of the source.

Experiments:
Test in all cases: NCI-60 one-dose screen, 48 h (100 = growth as untreated, 0 = no growth, -100 = all killed)
[1] = tested on: DU-145 prostate; details: 10 µM unless noted
[2] = tested on: K-562 leukemia; details: 10 µM unless noted
[3] = tested on: MALME-3M melanoma; details: 10 µM unless noted
[4] = tested on: MDA-MB-231 breast; details: 10 µM unless noted
[5] = tested on: RXF 393 renal; details: 10 µM unless noted
[6] = tested on: SF-268 CNS; details: 10 µM unless noted
[7] = tested on: SF-295 CNS; details: 10 µM unless noted
[8] = tested on: SF-539 CNS; details: 10 µM unless noted
[9] = tested on: UACC-257 melanoma; details: 10 µM
[10] = tested on: M14 melanoma; details: 10 µM unless noted
[11] = tested on: HCT-15 colon; details: 10 µM unless noted
[12] = tested on: HT29 colon; details: 10 µM unless noted
[13] = tested on: SNB-75 CNS; details: 10 µM unless noted
[14] = tested on: SNB-19 CNS; details: 10 µM unless noted
[15] = tested on: U251 CNS; details: 10 µM unless noted
[16] = tested on: PC-3 prostate; details: 10 µM unless noted
[17] = tested on: SK-MEL-5 melanoma; details: 10 µM unless noted
[18] = tested on: UACC-62 melanoma; details: 10 µM unless noted
[19] = tested on: LOX IMVI melanoma; details: 10 µM unless noted
[20] = tested on: SK-MEL-28 melanoma; details: 10 µM unless noted

Row | Structure (SMILES) | growth [1] | growth [2] | growth [3] | growth [4] | growth [5] | growth [6] | growth [7] | growth [8] | growth [9] | growth [10] | growth [11] | growth [12] | growth [13] | growth [14] | growth [15] | growth [16] | growth [17] | growth [18] | growth [19] | growth [20]
1 | CCCCCc1ccc(S(=O)(=O)N(C(C)=O)c2cccc(-c3csc(N(CCN4CCN(C)CC4)C(C)=O)n3)c2)cc1 | 41.6% | -26.2% (active) | -85.6% (active) | 4.58% (active) | -59.2% (active) | 63.2% | -68.1% (active) | -80.9% (active) | -52.6% (active) | -71.7% (active) | -13.6% (active) | -41.4% (active) | 64% | 60.6% | -10.8% (active) | 62.5% | -97.7% (active) | -71.4% (active) | -92.1% (active) | -85.8% (active)
2 | CC1=C2C(=C[C@@](C)(COS(N)(=O)=O)[C@@H]2O)C(=O)[C@](C)(O)C12CC2 | 15.3% | 97.2% | 88.3% | 83% | -30.2% (active) | 32.2% | 20.5% | 64.9% | 89.3% | 76.7% | 67.6% | 56.8% | 72.6% | 72.4% | 71.8% | 58.5% | 89.5% | 62.1% | 77% | 87.6%
3 | CN1CCN(c2ccc(NC(=O)Nc3ccc4c(ccn4-c4cccc(C(N)=O)n4)c3)cc2C(F)(F)F)CC1 | 77.2% | -13.8% (active) | 16% | 74.8% | -12.9% (active) | 82.1% | -54.7% (active) | 6.11% (active) | -14% (active) | -47% (active) | 3.6% (active) | 5.77% (active) | 82.2% | 53.2% | 33.8% | 50.9% | 75% | 94.1% | -27.7% (active) | -53.6% (active)
4 | O=C1CSC(=O)N1Cc1cc2ccccc2nc1Cl | 104% | 99.8% | 94.2% | 103% | 96% | 99.1% | 101% | 108% | 103% | 103% | 101% | 107% | 84.7% | 99.8% | 97.6% | 96.8% | 99.7% | 93.9% | 97.4% | 109%
5 | Oc1ccc(CSc2nnc(-c3cnccn3)o2)c2cccnc12 | 26.1% | 10.2% | -6.87% (active) | 31% | 20.6% | 22.9% | -7.6% (active) | 18.6% | 6.92% (active) | 28.6% | 13.8% | 25.2% | 26.5% | 18.1% | 18.5% | 15.2% | -38.5% (active) | 15% | 17.5% | 37.6%
6 | CCOC(=O)/C(F)=C/C1CC1C1CCCCC1 (stereo not given) | 105% | 117% | 97.9% | 98.6% | 108% | 102% | 103% | 94.3% | 120% | 98.9% | 102% | 111% | 95.2% | 98.5% | 105% | 102% | 99.8% | 95.5% | 98% | 100%
7 | O=C1/C(=C/c2ccccc2[N+](=O)[O-])Oc2ccc(O)cc21 | 29.8% | 4.21% (active) | 47.8% | 30.2% | 12.3% | 78.5% | 88.9% | 15.2% | 60.3% | 54.9% | -31.4% (active) | -23.7% (active) | 54.2% | 79.3% | 56.9% | 57.1% | 90.8% | 37.1% | -46.2% (active) | 43.3%
8 | O=C(O)CNS(=O)(=O)c1ccc(Oc2ccc(S(=O)(=O)NCC(=O)O)cc2)cc1 | 105% | 94.3% | 99.1% | 102% | 112% | 96.6% | 113% | 92.7% | 102% | 100% | 102% | 99.3% | 66.6% | 98.1% | 99.3% | 98.6% | 101% | 99% | 99.8% | 101%
9 | COc1ccc(-c2nc3cc(Cl)c(Cl)cc3n2CC(=O)N=Nc2c(O)[nH]c3ccccc23)cc1 | -11.4% (active) | 28.7% | 35.9% | 54.2% | -21.8% (active) | 64.4% | 79.4% | 13.7% | 95.7% | 50.5% | 30.6% | 78.9% | 60% | 91.3% | 71% | 76.1% | 53.6% | 68.1% | 9.62% (active) | 74.7%
10 | Clc1ccc(-c2csc(Nc3cccc(Nc4csc(-c5ccc(Cl)cc5)n4)c3)n2)cc1 | 86.2% | 67.1% | 98% | 64.2% | 94.4% | 79.3% | 90% | 82.8% | 102% | 74.7% | 56.5% | 88.1% | 96.8% | 85.5% | 85.4% | 74.1% | 96.2% | 76% | 63.8% | 92.7%
11 | O=S(=O)(Nc1ccc2c(c1)OC(F)(F)O2)c1ccc(-c2cnc(C3CC3)o2)cc1 | 68.6% | 9.69% (active) | 50.2% | 48.1% | 49.5% | 60.6% | 22.6% | 37.8% | 58.9% | 25.4% | 26.2% | 17.2% | 19% | 47% | 32.6% | 45.3% | 38% | 29.4% | 37.7% | 58.3%
12 | NC(=O)c1c(NC(=O)c2cccc(OC(F)(F)F)c2)sc2c1CCC(=O)C2 | 107% | 13.5% | 81.3% | 63.3% | 36.4% | 55.7% | 46.1% | 25.7% | 81.8% | 37.6% | 19.2% | 40.3% | 43.6% | 43.1% | 28.7% | 21.3% | 95.4% | 60.7% | 28.5% | 82.6%
13 | Cc1cc(C(=O)Nc2ccc(SC#N)cc2)c(C)o1 | 104% | 93.3% | 107% | 92.4% | 66.5% | 66.6% | 92.4% | 98.8% | 111% | 101% | 82.1% | 106% | 104% | 90.7% | 76% | 73.9% | 99.6% | 93.1% | -41.2% (active) | 104%
14 | C=C(C)C(=O)O[C@H]1C[C@@]2(C)OC(=CC2=O)[C@H](C)[C@H](O)[C@H]2OC(=O)C(=C)[C@@H]21 | 73.2% | 20.4% | 48.3% | 76.6% | 22.2% | 79.8% | 93.8% | 74.7% | 67% | 71.7% | 32.6% | 95.6% | 77.2% | 106% | 86.6% | 79.7% | 88.2% | 52.3% | 57.7% | 61.7%
15 | CC(C)(C)CC(C)(C)n1nnnc1C(Nc1ccccc1)c1cc2cccc3ccc4cccc1c4c32 (stereo not given) | 96.9% | 72.6% | 87.4% | 75.1% | 79.5% | 82.4% | 86.5% | 95.7% | 95.5% | 90.2% | 78.5% | 70.7% | 99.9% | 95.1% | 88.7% | 50.4% | 89.6% | 67.4% | 85.1% | 90%
16 | CCN1C(=O)N(CC)C2SC(N/N=C/c3ccccc3)=NC21 (stereo not given) | 22.5% | 14.7% | 58.2% | 26% | 41.5% | 47.6% | 12.8% | -11.2% (active) | 62.9% | 12.3% | 16.9% | -0.975% (active) | 37.4% | 27.3% | 17.1% | 28% | 12.1% | 37% | 17.3% | 58.1%
